Test results published in ChEMBL document CHEMBL3433997, “St. Jude Leishmania screening dataset” (2016).

Assays:
Assay type in all cases: functional
[1] = molecular target: Solute carrier family 2, facilitated glucose transporter member 1 (Homo sapiens) (UniProt P11166); assay: ST_JUDE_LEISH: Cytotoxicity at 2uM final concentration against transgenic Leishmania Mexicana promastigotes LmGLUT1 that are glucose transport deficient and complemented with the human glucose transporter GLUT1. Activity is measured by DNA content using SYBR green in vitro
Solute carrier family 2, facilitated glucose transporter member 1 (Homo sapiens), sequence (P11166 whole entry): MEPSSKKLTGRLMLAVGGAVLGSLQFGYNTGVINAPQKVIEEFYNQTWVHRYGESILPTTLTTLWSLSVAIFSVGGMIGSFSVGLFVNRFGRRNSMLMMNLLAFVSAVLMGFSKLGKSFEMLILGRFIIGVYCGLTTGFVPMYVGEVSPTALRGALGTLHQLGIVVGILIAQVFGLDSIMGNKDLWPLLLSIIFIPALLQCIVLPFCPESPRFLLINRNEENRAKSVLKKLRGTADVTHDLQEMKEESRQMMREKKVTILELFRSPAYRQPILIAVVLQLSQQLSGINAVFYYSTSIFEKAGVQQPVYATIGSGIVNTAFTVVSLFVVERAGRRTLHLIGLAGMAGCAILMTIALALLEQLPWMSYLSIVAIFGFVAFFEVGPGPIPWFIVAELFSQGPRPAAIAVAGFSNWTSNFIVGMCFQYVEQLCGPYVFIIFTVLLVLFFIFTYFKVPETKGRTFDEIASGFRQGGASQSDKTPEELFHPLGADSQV

[2] = molecular target: Hexose transporter 1 (Plasmodium falciparum) (UniProt O97467); assay: ST_JUDE_LEISH: Cytotoxicity at 2uM final concentration against transgenic Leishmania Mexicana promastigotes LmPfHT that are glucose transport deficient and complemented with the Plasmodium falciparum hexose transporter. Activity is measured by DNA content using SYBR green in vitro
[3] = molecular target: Glucose transporter (Leishmania mexicana) (UniProt O61059); assay: ST_JUDE_LEISH: Cytotoxicity at 2uM final concentration against transgenic Leishmania Mexicana promastigotes LmGT2 that are glucose transport deficient and complemented with the L. Mexicana glucose transporter 2. Activity is measured by DNA content using SYBR green in vitro

CC(C)(C)c1ccc(CNC(=O)c2cc(CNC3CCNC3)ccc2O)cc1 (stereo not drawn)
inhibition [1]: 1.88%
inhibition [2]: 0.79%
inhibition [3]: 0.53%

CCN(CCNc1nc(NCCc2cnc[nH]2)nc(N(CCC#N)Cc2ccccc2)n1)c1cccc(C)c1
inhibition [1]: 12.1%
inhibition [2]: 12.8%
inhibition [3]: 6.78%

O=C(Nc1cccc([N+](=O)[O-])c1)Nc1ccc(Cl)c(C(F)(F)F)c1
inhibition [1]: -1.69%
inhibition [2]: 1.56%
inhibition [3]: 0.73%

O=C(/C=C/c1ccc(Cl)c(Cl)c1)NCCCCCN1CCC(NC(=O)Nc2cc(Cl)cc(Cl)c2)CC1
inhibition [1]: 8.59%
inhibition [2]: 9.64%
inhibition [3]: 9.93%

Cc1cccc2nc(-c3ccc(-c4cccc(CNCCNC(=O)c5ccnn5C)c4)s3)[nH]c12
inhibition [1]: 3.8%
inhibition [2]: 4.31%
inhibition [3]: 3.87%

CO/N=C(\C)c1ccc2c(c1)CCN(CCC1CCC(NC(=O)/C=C/c3ccc(F)cc3)CC1)CC2 (stereo not drawn)
inhibition [1]: 6.29%
inhibition [2]: 3.02%
inhibition [3]: 11.2%

COc1ccc(Cc2c(C)nc3nc(N)nc(N)c3c2C)cc1
inhibition [1]: 39%
inhibition [2]: 38.2%
inhibition [3]: 34.5%

O=S(=O)(c1cccc2cccnc12)N1CCN(C2CCCCC2)CC1
inhibition [1]: 8.16%
inhibition [2]: 8.51%
inhibition [3]: 7.83%

CN(CCCNCc1cccc2ccccc12)CCCNCc1cccc2ccccc12
inhibition [1]: 1.31%
inhibition [2]: 0.53%
inhibition [3]: 1.98%

Cc1ccc2nc(N/C(N)=N/C(=O)NC3CCCCC3)nc(C)c2c1
inhibition [1]: 3.24%
inhibition [2]: 4.89%
inhibition [3]: 2.16%

CCCN(CCCN(CCCN(CCC)C(C)C)c1cc(C)nc(Nc2ccc(Cl)cc2)n1)C(C)C
inhibition [1]: 9.21%
inhibition [2]: 7.26%
inhibition [3]: 6.27%

CN(C)CCC1CCN(CCS(=O)(=O)c2cccc(Nc3ncc(-c4cccc(F)c4)cn3)c2)CC1
inhibition [1]: -2.08%
inhibition [2]: 0.49%
inhibition [3]: 9.03%

COc1ccc2nc(-c3cc(-c4ccc(NC(=O)CN5CCOCC5)cc4)cnc3N)[nH]c2c1
inhibition [1]: 17.5%
inhibition [2]: 44.4%
inhibition [3]: 11.7%

O=C(Nc1ccc2c(c1)CCC2)c1ccc(N2CCN(c3ccncc3)CC2)cc1
inhibition [1]: 68.7%
inhibition [2]: 29.6%
inhibition [3]: 68.3%

CCc1ccccc1OCCCON1C(=N)N=C(N)NC1(C)C
inhibition [1]: 28.6%
inhibition [2]: 37.9%
inhibition [3]: 29.2%

CC(C)NCc1ccc(-c2cccc(-c3nc4cc(F)ccc4[nH]3)c2)cc1
inhibition [1]: -1.78%
inhibition [2]: 0.53%
inhibition [3]: -0.69%

Cc1nc(C)c(CC(=O)Nc2ccc(-c3cccc(-c4nc5cc(C(F)(F)F)ccc5[nH]4)c3)cc2)s1
inhibition [1]: 13%
inhibition [2]: 10.6%
inhibition [3]: 8.58%

CC(C)(CNCc1cccc(Oc2ccccc2)c1)c1nc(-c2ccnc(N)n2)c(-c2ccc(Cl)c(O)c2)[nH]1
inhibition [1]: -0.85%
inhibition [2]: -0.2%
inhibition [3]: -0.78%

Nc1nc(N)c2c(n1)CCC(c1ccccc1)C2 (stereo not drawn)
inhibition [1]: 2.39%
inhibition [2]: 1.07%
inhibition [3]: 1.39%

Cc1cccc2nc(-c3cccc(-c4ccc(CNCCc5ccncc5)cc4)c3)[nH]c12
inhibition [1]: 0.46%
inhibition [2]: -0.37%
inhibition [3]: -0.84%

COc1ccc(CNc2nc(NCCc3ccccc3)c3cc(OC)c(OC)cc3n2)cc1OC
inhibition [1]: 3.4%
inhibition [2]: 3.46%
inhibition [3]: 2.54%

COc1ccc(Cl)cc1N1CCN(CCCNC(=O)c2ccc(-c3nc4cc5ccccc5cc4[nH]3)c(F)c2)CC1
inhibition [1]: 1.51%
inhibition [2]: 3.41%
inhibition [3]: 1.26%

CC(=O)C=C1CC(=O)N(C[C@@H](O)[C@H]2O[C@@H]3OC(C)(C)O[C@@H]3[C@H]2O)c2ccccc2N1
inhibition [1]: 2.82%
inhibition [2]: 3.82%
inhibition [3]: 2.35%

COc1ccc2nccc([C@@H](O)CN3CCC(NCc4cc5cccc(O)c5[nH]4)CC3)c2c1
inhibition [1]: 1.85%
inhibition [2]: 2.02%
inhibition [3]: 3.77%

O=C(Nc1cc(C(F)(F)F)cc(C(F)(F)F)c1)c1cccc([N+](=O)[O-])c1
inhibition [1]: 3.73%
inhibition [2]: 4.66%
inhibition [3]: 2.84%

C#C[C@H]1O[C@@H](n2cnc3c(Nc4cc(Br)cc(C(F)(F)F)c4)ncnc32)[C@H](O)[C@@H]1O
inhibition [1]: 3.1%
inhibition [2]: 2.11%
inhibition [3]: 2.53%

CCNc1cc(C(=O)N[C@@H](Cc2ccccc2)[C@H](O)CNCCc2cc(OC)cc(OC)c2)cc(N2CCCCS2(=O)=O)c1
inhibition [1]: 7.06%
inhibition [2]: 4.2%
inhibition [3]: 10%

CC1CCC2(CC1)NC(N)=NC(=N)N2OCCCCCCCCO (stereo not drawn)
inhibition [1]: 6.99%
inhibition [2]: 4.43%
inhibition [3]: 2.52%

CC1CNC(c2ccc(NC(=O)Nc3ccc(C4=NC(C)CN4)cc3)cc2)=N1 (stereo not drawn)
inhibition [1]: 4.6%
inhibition [2]: 5.64%
inhibition [3]: 3.84%

O=[N+]([O-])c1cccc(CNC2CCN(Cc3ccc4ccccc4c3)CC2)c1
inhibition [1]: 19%
inhibition [2]: 12.4%
inhibition [3]: 10.9%

Cn1cc(CN2CCC(OC(c3ccccc3)c3ccc(Cl)cc3)CC2)cn1 (stereo not drawn)
inhibition [1]: 4.78%
inhibition [2]: 1.66%
inhibition [3]: -0.63%

CCN(CC)CCN(CCCc1ccc(-c2ccc(C(F)(F)F)cc2)cc1)C(=O)Cn1c(CCc2cccc(F)c2F)nc(=O)c2c1CCC2
inhibition [1]: -2.04%
inhibition [2]: -0.48%
inhibition [3]: 6.62%

Brc1ccc(Nc2nc(NCC3CCCO3)c3ccccc3n2)cc1 (stereo not drawn)
inhibition [1]: 24.2%
inhibition [2]: 22.3%
inhibition [3]: 8.12%

Cc1ccc(C(=O)Nc2ccc(-c3nc4ccccc4[nH]3)cc2)cc1S(=O)(=O)N1CCOCC1
inhibition [1]: 2.29%
inhibition [2]: 1.71%
inhibition [3]: 0.77%

COC(=O)c1cccc(CNCc2cccc(-c3csc(-c4nc5ccccc5[nH]4)c3)c2)c1
inhibition [1]: 9.3%
inhibition [2]: 8.51%
inhibition [3]: 6.38%

c1cncc(CNc2ncc(-c3ccsc3)c(-c3nccs3)n2)c1
inhibition [1]: 5.96%
inhibition [2]: 8.95%
inhibition [3]: 7.02%
